# Fluorescein fluor: qHTS Assay for Spectroscopic Profiling in Fluorescein Spectral Region; Compound autofluorescence, 480/540 nm, fluorescein-equivalent; stronger effect = higher value; max fluorescein-equivalent concentration, M; 59,000 compounds, 0.91% hits; AID 593, 2007; in the data active = max fluorescein-equivalent concentration above about 10 nM; inconclusive = between about 1.1 nM and that limit
#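 In this qHTS profile, compound fluorescence was measured with a 480 nm/540 nm filter pair following a 15-min room-temperature incubation in 100 mM Tris (pH 8.0). A six-point fluorescein series on each plate served for normalization.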
# Rhodamine autofl: qHTS Assay for Spectroscopic Profiling in Rhodamine Spectral Region. Rhodamine-region fluorescence, 547/598 nm, Tris buffer; stronger effect = higher value. max dye-equivalent concentration, M. 59,000 compounds, 0.05% hits. AID 594, 2007; in the data active = max dye-equivalent concentration above about 11 nM; inconclusive = between about 1.1 nM and that limit
#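 Steps: pin-transfer compounds into pH 8.0 Tris (100 mM), hold 15 min at room temperature, image with a 547/598 nm filter pair, and convert intensities to rhodamine-equivalent concentration using a six-point on-plate rhodamine series.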
# A488 fluor: qHTS Assay for Spectroscopic Profiling in A488 Spectral Region. compound autofluorescence, A488 spectral region, dye equivalency; Compound Type: qHTS ECL - MLSMR. max dye equivalency, M. 59,000 compounds, 0.1% hits. AID 591, 2007
#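 Intrinsic compound fluorescence is measured in 100 mM Tris buffer at pH 8.0 following 15 min incubation at room temperature. Intensities at 480 nm excitation/540 nm emission are calibrated to an on-plate A488 concentration series, giving dye-equivalent concentrations.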
# A647 autofl: qHTS Assay for Spectroscopic Profiling in A647 Spectral Region | Compound fluorescence, A647 channel (570/671 nm), Tris buffer | max dye-equivalent concentration, M | 59,000 tested, under 10 active | AID 592, 2007;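 also: values scaled relative to a standard on each plate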
#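 Compounds pinned into 100 mM Tris pH 8.0, 15 min at room temperature, then read with 570 nm excitation/671 nm emission filters. Fluorescence normalized to an on-plate six-point Alexa 647 standard curve, giving dye-equivalent concentration per compound concentration.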
# Resorufin autofl: qHTS Assay for Spectroscopic Profiling in Resorufin Spectral Region. Compound fluorescence, resorufin region 547/598 nm, buffer; stronger effect = higher value. AID 588, 2007. 59,000 compounds, 0.04% hits. max dye-equivalent concentration, M
#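 Dye-equivalent concentration values derive from comparing each well's 547/598 nm fluorescence against resorufin standards included on every plate. Incubation was 15 min at room temperature in 100 mM Tris, pH 8.0.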
# Texas Red fluor: qHTS Assay for Spectroscopic Profiling in Texas Red Spectral Region. max dye-equivalent concentration, M. Compound fluorescence, Texas Red channel, 547/618 nm; stronger effect = higher value. 59,000 compounds, 0.06% hits; in the data active = max dye-equivalent concentration above about 10 nM; inconclusive = between about 1.1 nM and that limit
#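 Texas Red-region profiling: compounds in 100 mM Tris pH 8.0 were read at 547/618 nm after 15 min at room temperature. Intensities were normalized against a six-point Texas Red standard series to give dye-equivalent concentration.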
# Numbers without * were called inactive; i = inactive; ? = inconclusive; ! = not confirmed by another sample. The list is not random: actives were taken first. Their share in the collection is about 0.96%. Unless noted, no rule for the calls is given here.
SMILES,Fluorescein fluor,Rhodamine autofl,A488 fluor,A647 autofl,Resorufin autofl,Texas Red fluor
CCN1C[C@@]2(COC(=O)c3ccccc3N3C(=O)C[C@H](C)C3=O)CC[C@H](OC)[C@@]34[C@@H]5CC6[C@@H](OC)C[C@@](O)([C@H]5[C@H]6OC)C(O)([C@@H]13)[C@@H](OC)[C@H]24,i,i,i,1.4e-09,i,i
COc1cc2c(cc1O)CCN[C@H]2C,i,i,i,1.8e-09,i,i
CN1C[C@H](C(=O)N[C@@]2(C)O[C@@]3(O)[C@H]4CCCN4C(=O)[C@@H](Cc4ccccc4)N3C2=O)C=C2c3cccc4[nH]cc(c34)C[C@@H]21,1.8e-08M*,i,i,3.08e-08,i,i
CN(C)[C@@H]1C(=O)C(C(N)=O)=C(O)[C@]2(O)C(=O)C3=C(O)c4c(O)cccc4[C@@](C)(O)[C@@H]3C[C@@H]12,i,i,i,2.5e-09,i,i
CCN(CC)C(=O)N[C@@H]1C=C2c3cccc4[nH]cc(c34)C[C@@H]2N(C)C1,1.3e-08M*!,i,i,1e-09,i,?
NNc1c(C(N)=O)c2c(N)ncnc2n1[C@@H]1O[C@H](CO)[C@@H](O)[C@@H]1O,i,i,i,1e-09,i,i
N[C@H](Cc1ccc2oc3cc(=O)c4ccccc4c-3nc2c1)C(=O)O,8.49e-07M*,1.16e-08M*,3.89e-08M*,1.08e-08,?,4.7e-08M*
N[C@H](Cn1oc(=O)[nH]c1=O)C(=O)O,?,i,i,5.22e-08,i,i
O=c1cccc2n1C[C@@H]1C[C@H]2CN2CCCC[C@H]12,i,i,i,1e-09,i,i
C[C@@]12CC[C@H](O)C[C@@H]1CC[C@H]1[C@H]2C[C@@H](O)[C@]2(C)[C@@H](C3=CC(=O)OC3)CC[C@@]12O,i,i,i,1e-09,i,i
CN1C[C@@H](CS(=O)(=O)N(C)C)C[C@H]2c3cccc4c3c(cn4C)C[C@@H]21,1.86e-08M*,i,i,1e-09,i,?
CN1C[C@H](CNC(=O)OCc2ccccc2)C[C@@H]2c3cccc4c3c(cn4C)C[C@H]21,4.72e-08M*,i,?,3.27e-08,i,i
CCOC(=O)c1ccc(NC(=O)c2c(O)[nH]c(=O)[nH]c2=O)cc1,4.06e-05M*,?,2.34e-06M*,1e-09,i,?
CCn1nc(-c2ccccc2)nc2c(=O)n(C)c(=O)nc1-2,1.78e-07M*,i,1.08e-08M*,1.87e-08,i,i
C=C(C)[C@H]1[C@H]2OC(=O)[C@@H]1[C@]1(O)C[C@H]3O[C@]34C(=O)O[C@H]2[C@]14C,i,i,i,1.9e-08,i,i
CC(C)(C)[C@@]1(O)C[C@@H]2OC(=O)C[C@@]23C(=O)O[C@H]2OC(=O)[C@@H](O)[C@]231,i,i,i,1e-09,i,i
CC(C)OC(=O)c1c(N)n(Cc2ccco2)c2nc3ccccc3nc12,3.6e-08M*,i,?,3.53e-08,i,i
CC(C)[C@@]1(NC(=O)[C@@H]2C=C3c4cccc5[nH]cc(c45)C[C@@H]3N(C)C2)O[C@]2(O)[C@H]3CCCN3C(=O)[C@H](Cc3ccccc3)N2C1=O,2.89e-08M*,i,?,1.7e-09,i,i
C[C@@H](CO)NC(=O)[C@H]1C=C2c3cccc4[nH]cc(c34)C[C@H]2N(C)C1,?,i,i,1e-09,i,i
CN1C[C@H](CO)C=C2c3cccc4[nH]cc(c34)C[C@@H]21,2.68e-08M*,i,i,2.9e-09,i,i
CC[C@H](CO)NC(=O)[C@H]1C=C2c3cccc4[nH]cc(c34)C[C@@H]2N(C)C1,2.1e-08M*,i,i,1.8e-09,i,i
CCC(=NC1CCN(Cc2ccccc2)CC1)c1c(O)[nH]c(=O)[nH]c1=O,i,i,i,1e-09,i,i
CC[C@@H](CO)NC(=O)[C@@H]1C=C2c3cccc4c3c(cn4C)C[C@H]2N(C)C1,4.77e-08M*,i,?,1e-09,i,i
N[C@@H](Cc1cc(Br)c(O)c(Br)c1)C(=O)O,i,i,i,1e-09,i,i
COc1cccc2c1C(=O)c1c(O)c3c(c(O)c1C2=O)C[C@](O)(/C(C)=N\O)C[C@@H]3O[C@H]1C[C@H](N)[C@@H](O)[C@H](C)O1,7.63e-08M*,2.98e-08M*,?,1e-09,1.72e-08M*,1.89e-08M*
SMILES,Fluorescein fluor,Rhodamine autofl,A488 fluor,A647 autofl,Resorufin autofl,Texas Red fluor
CC(C)[C@@]1(NC(=O)[C@H]2C[C@H]3c4cccc5[nH]cc(c45)C[C@@H]3N(C)C2)O[C@]2(O)[C@H]3CCCN3C(=O)[C@H](Cc3ccccc3)N2C1=O,?,i,i,2.5e-08,i,i
CN1CC=C2C(C#N)=C(N)C(C#N)(C#N)C(c3ccncc3)C2C1 (stereo unspecified),4.17e-08M*,i,?,1e-09,i,?
Cn1c(=O)c2nncnc2n(C)c1=O,1.06e-08M*,i,i,6.9e-09,i,i
COCCOC(=O)c1c(N)n(Cc2ccco2)c2nc3ccccc3nc12,4.28e-08M*,i,?,1e-09,i,i
CO[C@@H](C)[C@](O)(C(=O)OC1=CCN2CC[C@H](O)[C@H]12)C(C)C,?,i,i,2.04e-08,i,i
COCCOC(=O)c1c(N)n(Cc2ccc(OC)cc2)c2nc3ccccc3nc12,i,i,i,4.9e-09,i,?
COc1ccc(Cn2c(N)c(C(=O)NCc3ccco3)c3nc4ccccc4nc32)cc1OC,?,i,i,1.36e-08,i,i
